KB-3-1 cytotox – KB-3-1 parental cell cytotoxicity; Potency, µM (top dose mostly 46.1 µM), most hits filed as cytotoxic; KB-3-1 viability, CellTiter-Glo ATP luminescence, 72 h; AID 1347075; 400,000 tested, 1.4% active; note: nearly all actives have a fitted effect of over 60% in size
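Cells are dispensed, compounds pinned in, plates held at 37 °C for 72 h, then CellTiter-Glo is added and luminescence read after 10 minutes. Cell line: parental KB-3-1 in phenol-red-free DMEM, 10% FBS.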
HT1080NT lethal – kills 2HG-producing HT-1080-NT fibrosarcoma cells | HT-1080-NT fibrosarcoma viability, CellTiter-Glo ATP luminescence, 48 h | Potency, µM (doses to about 46.1 µM), for the others: top-dose activity, negative = less viability, usual class: cytotoxic | 360,000 tested, 1.6% active | AID 686970;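 note: NT is the 2HG producing partner of a matched IDH1 knockdown line; 0% = DMSO-treated cells and -100% = media-only wells without cells; nearly all actives have a fitted effect of over 55% in size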
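Compounds were tested in concentration-response format on HT-1080-NT cells for 48 hours at 37 degrees C. Cell viability came from CellTiter-Glo luminescence; curves were classified by r2, response magnitude and activity.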
HT1080 IDH1KD tx – HT-1080 IDH1 knockdown cell toxicity (counter line). HT-1080 IDH1 knockdown viability, ATP luminescence, 48 h. Potency, µM (doses to about 46.1 µM), for the others: at the highest dose activity, negative = toxicity, actives largely listed as cytotoxic. 360,000 tested, 2% active;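 note: 0% = DMSO wells and -100% = cell-free medium wells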
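After a 2 h attachment period, IDH1KD HT-1080 cells took pin-transferred compound for 48 h at 37 °C; ATP-based luminescence after 10 min room-temperature reagent incubation reported viability.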
KB-V1 MDR tox – kills drug-selected multidrug resistant KB-V1 cells; AID 1347076; KB-V1 MDR cells viability, CellTiter-Glo, 72 h; 400,000 tested, 3.4% active; Potency, µM (series often up to 46.1 µM), usual class: cytotoxic; note: nearly all actives have a fitted effect of over 60% in size
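Cytotoxicity via CellTiter-Glo luminescence after 72 h compound exposure at 37 degrees C. Cells: drug-selected KB-V1 line, DMEM phenol-red free plus 10% FBS. Compounds tested at multiple concentrations; normalized data fitted to concentration-effect curves.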
* marks the source's active call; other numbers are inactive results; i = inactive; ? = inconclusive; · = no result given; [ ] = another dose, or the depositor's remark. Most compounds without a hit are left out; they make up all but 5.7% or so of the library. Calls come from the whole dose curve; as a rule, active = well fitted curve in the direction sought with a large enough effect; inconclusive = small, poorly fitted or top-dose-only effect, or another doubt; inactive = no such curve, though single readings can be large; an effect the other way counts as inactive or inconclusive. Unless noted, % is set by controls: 0 for no effect and ±100 for the full control effect; potency is the fitted concentration of half-maximal effect.

SMILES	KB-3-1 cytotox	HT1080NT lethal	HT1080 IDH1KD tx	KB-V1 MDR tox
O=C(NNc1ccccc1[N+](=O)[O-])Nc1ccccc1	i	0.7%	-2.4%	i
COc1ccc(OC)c(NC(=S)NCCSc2ccc(C)cc2)c1	i	5.2%	-0.4%	23.1µM*
COc1ccc(-c2cc3nc(C)c(CCC(=O)Nc4ccccc4C(C)=O)c(C)n3n2)c(OC)c1	i	·	·	i
CC1=NN(c2ccc([N+](=O)[O-])cc2)C(=O)/C1=C\N(C)C	?	8.2µM*	8.2µM*	10.3µM*
COc1ccc(-c2cnn3c(N)c(S(=O)(=O)C(C)(C)C)cnc23)cc1	i	-27.6%	?	14.6µM*
O=C(Nc1ccc2oc(-c3ccccc3)nc2c1)c1ccncc1	?	-10.8%	-18.9%	8.2µM*
Cc1cccc(-c2c3c(=O)n(C)c(=O)n(C)c3cn2C2CCCCC2)c1	i	-12.4%	-1.1%	16.4µM*
O=C(CSc1nc(Nc2ccccc2)nc(N2CCOCC2)n1)Nc1ccc(Br)cc1F	i	-1.4%	0.9%	i
COc1ccc(C(C(=O)NC2CCCC2)N(Cc2ccccc2)C(=O)c2nsc(Cl)c2Cl)cc1 (stereo unspecified)	i	?	?	i
CCOC(=O)C(C)NC(=O)c1cc2c(=O)[nH]c3ccc(C)cc3c2s1 (stereo unspecified)	i	·	·	i
CCOC(=O)Cc1csc(SCC(=O)N2CCN(c3ccc(OC)cc3)CC2)n1	i	-4.6%	8.3%	20.6µM*
CCc1ccc(-n2c(C)nc3cc(C(=O)NCCc4ccccc4)ccc32)cc1	i	·	·	i
Cc1[nH]n(-c2ccccc2)c(=O)c1/C=N/N(C)c1ccccc1	i	3.0%	-4.1%	14.6µM*
COC(=O)c1ccc(NC(=O)CC2C(=O)N(c3cccc(F)c3)C(=O)N2CC(C)C)cc1 (stereo unspecified)	i	·	·	i
O=[N+]([O-])c1ccc(S(=O)(=O)Nc2nc3ccccc3nc2Nc2ccccc2)cc1	i	5.9%	0.0%	5.17µM*
COc1ccc(/C=N/N2CCN(c3ccccc3OC)CC2)cc1OC	i	13.3%	0.8%	?
CC(C)Nc1cc(N2CCN(C3CCCCC3)CC2)c2noc3c2c1C(=O)c1ccccc1-3	i	·	·	i
O=C(COC(=O)c1ccc2[nH]c3c(c2c1)CCCC3)Nc1ccccc1	i	?	23.1µM*	?
O=C(CCCCn1c(=O)c2ccccc2n(Cc2ccccc2F)c1=O)NCc1ccc2c(c1)OCO2	i	·	·	i
COc1cc(C(=O)N2CCCN(c3nc4cc(C)ccc4cc3C#N)CC2)cc(OC)c1OC	i	-8.0%	0.3%	18.4µM*
Cc1ccc(N2C(=O)CS(=O)(=O)C23C(=O)N(Cc2ccccc2C)c2ccccc23)cc1Cl (stereo unspecified)	i	·	·	i
CCNC(=S)NNC(=O)c1ccccc1Cl	i	12.3%	10.7%	i
CCCN(CCC)C(=O)CC(c1ccccc1)c1cc(C)ccc1O (stereo unspecified)	i	?	?	?
Cc1ccc(C)c(N2CCN(C(=O)c3cccn3-c3nnc(N4CCCCC4)s3)CC2)c1	i	·	·	i
Cc1ccnc2cc(Cl)c(Cl)cc12	i	·	·	?
SMILES	KB-3-1 cytotox	HT1080NT lethal	HT1080 IDH1KD tx	KB-V1 MDR tox
CCOc1ccc(NC(=S)Nc2ccc(F)cc2)cc1	i	-1.2%	-3.9%	i
Cc1cccc(N2CCN(S(=O)(=O)c3ccc4oc(=O)c5ncn(C)c5c4c3)CC2C)c1 (stereo unspecified)	i	·	·	?
Cc1ccc(-n2[nH]c(C)c(/C=N/Nc3ccc([N+](=O)[O-])cc3[N+](=O)[O-])c2=O)cc1C	?	?	20.6µM*	13µM*
COc1ccc(N2CCN(C(=O)c3cc(S(=O)(=O)N4CCCCCC4)cn3C)CC2)cc1	i	·	·	i
COCCNC(=O)Cn1nc(N2CCN(c3ccccc3OC)CC2)ccc1=O	i	·	·	i
CCc1cccc(NC(=O)Cn2c(=O)n(CC3CCC(C(=O)NCCc4ccccc4)CC3)c(=O)c3ccccc32)c1 (stereo unspecified)	14.6µM*	·	·	i
COc1ccc(CNC(=O)Nc2cn(CC(C)C)c(=O)c3ccccc23)cc1	i	·	·	i
COc1ccc(CCNc2nc3cc(OC)c(OC)cc3c3nc(-c4ccccc4)nn23)cc1OC	i	·	·	i
O=C(Nc1nc2ccc(F)cc2s1)C1=NN(c2ccccc2)C(=O)CC1	?	-2.5%	-0.4%	i
Cc1cccc(NC(=S)NNC(=O)CCn2cc(C)cn2)c1	i	1.26µM*	2.82µM*	i
Cc1cccc(C(=O)Nc2ccccc2OCc2cc(=O)n3c(C)csc3n2)c1	i	·	·	i
CCc1nn(Cc2cccc(F)c2)c(=O)c2cc3cc(C)ccc3n12	i	·	·	i
CCOC(=O)c1ccc(NC(=O)C(=O)NCc2ccccn2)cc1	i	-12.8%	0.4%	i
O=c1c2c(nc3c(-c4ccccc4)c[nH]n13)CCCC2	20.6µM*	-6.1%	-8.4%	?
CC1(C)c2ssc(=S)c2-c2ccccc2N1C(=O)CSC1=NCCS1	i	3.1%	-11.4%	16.4µM*
Clc1ccc(OCCOCCN2CCc3ccccc3C2)c(Cl)c1	i	23.1µM*	23.1µM*	i
Cc1ccc(S(=O)(=O)/N=C2\C=C(NS(=O)(=O)c3ccccc3)C(=O)c3ccccc32)c(C)c1	i	-13.7%	-6.8%	i
Nc1[nH]c(=O)nc2nnsc12	?	·	·	i
O=C(Nc1ccc(OC(F)F)c(Cl)c1)c1cccc(OC(F)F)c1	?	?	?	18.4µM*
Nc1c(C(=O)Nc2ccccc2F)sc2nc(-c3cccnc3)ccc12	i	?	13µM*	i
O=C(NNc1ccccn1)C(=O)NNS(=O)(=O)c1ccc(Cl)cc1	?	-21.0%	?	18.4µM*
CC(C)c1cccc(-c2ccc3c(c2)S(=O)(=O)c2cccc(C(=O)NCc4ccccc4Cl)c2C3=O)c1	6.51µM*	14.2%	3.6%	i
CC(C)c1ccc(NC(=O)C2CCCN(S(=O)(=O)c3cccc4cccnc34)C2)cc1 (stereo unspecified)	i	·	·	i
COc1ccc(-c2cnc3c(NC(C)=O)cc(-c4ccccc4OC)cn23)cc1OC	?	?	25.9µM*	?
CCN(CC)c1ccc2cc(C(=O)NNC(=O)c3ccc(S(=O)(=O)N4CCCCC4)cc3)c(=O)oc2c1	i	-1.3%	-19.5%	2.59µM*
SMILES	KB-3-1 cytotox	HT1080NT lethal	HT1080 IDH1KD tx	KB-V1 MDR tox
Cc1ccc(/C=C2/Sc3ccccc3N(CC(=O)NCC3CCCO3)C2=O)cc1 (stereo unspecified)	?	?	6.1%	i
O=C(CCc1nc(-c2ccccc2F)no1)Nc1cccc(C(F)(F)F)c1	i	·	·	?
COc1cc(C(=O)NCc2cccc3ccccc23)cc(Cl)c1OC	i	0.0%	-17.8%	18.4µM*
C=CCCCCCCCCC(=O)N1CCN(c2cc3c(cc2F)c(=O)c(C(=O)O)cn3CC)CC1	i	1.7%	7.0%	i
Cc1nc2ccc(NC(=O)c3ccc(Cl)c(NC(=O)c4cccs4)c3)cc2s1	i	-15.1%	-17.7%	23.1µM*
Cc1cc(C)c(NC(=O)CSc2nnc(Cc3cccn3C)n2-c2ccc(F)cc2)c(C)c1	i	-9.2%	-12.0%	23.1µM*
CCOC(=O)c1cccc(Nc2cc(C)nc(C)n2)c1	i	·	·	i
CCOC(=O)c1sc2nc(CC(=O)OC)nc(NCc3ccco3)c2c1C	i	11.0%	0.4%	3.26µM*

High-throughput results from PubChem BioAssay.
